# Measured values reported in PubChem BioAssay AID2685 (National Center for Advancing Translational Sciences (NCATS), 2010).
# The whole screen tested about 320,000 compounds, of which about 2,100 (0.66%) were called active. Not shown: some 53% with an inconclusive outcome. Calls follow the shape of the dose curve; as a rule, active = well fitted inhibition curve with a large enough effect in the signal ratio, with a control signal flat (not every such curve was filed as active); inconclusive = small, poorly fitted or top-dose-only effect, or effect the other way, or a change in a side signal; inactive = flat fitted curve, though single readings scatter; the % refers to the signal ratio. The entries come from a sample that favours actives as a whole.
# Assay: qHTS Assay for Lipid Storage Modulators in Drosophila S3 Cells;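 as to cell number change: cells counted by Cell Tracker Red CMTPX staining in the red channel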; as to lipid storage change, negative = inhibition: % is scaled to controls: 0 for no effect and ±100 for the full control effect
# Conditions: BODIPY lipid droplet fluorescence, 18-24 h, cells fed with added oleic acid; cell number change: measured here: cell count max response; series mostly up to 46.1 µM; lipid storage change, negative = inhibition: at the top concentration
# Method in brief: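 Drosophila S3 cells got compounds at several concentrations plus oleic acid (400 uM solution). Laser-scanning cytometry with 488 nm excitation read lipid droplets at 500-530 nm and cells at 575-640 nm. Percent activity was relative to 20 uM Triacsin C.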
# Potency is read from the fitted curve at half-maximal effect.
SMILES,"lipid storage change, negative = inhibition",cell number change [%],Potency,outcome
Nc1nc(/C=C/c2cccnc2)nc(-c2ccccc2O)n1,-12.8% (inactive),-9.25,–,–
CN1/C(=C\C(=O)c2cccc([N+](=O)[O-])c2)Sc2ccccc21,–,-22.2,1.84 µM (active),–
O=C(COC(=O)Cn1cnc2ccccc21)Nc1cccc(S(=O)(=O)N2CCOCC2)c1,-9.22% (inactive),-0.979,–,–
Nc1c(/C=C2/C=CC(=O)C(O)=C2)c(=O)nc2sc(CC(=O)N3CCCCC3)nn12,–,-19.8,–,inactive
C/C(=N\NC(=O)c1ccn(C)n1)c1ccc(NC(=O)C2CCC2)cc1,–,-21.2,13 µM (active),–
COc1ccccc1NS(=O)(=O)c1cccc(C(=O)NCC2(N(C)C)CCCCC2)c1,27.8% (inactive),16.3,–,–
Nc1c(-c2ccccc2)sc2ccc3ccccc3[n+]12,–,7.96,1.3 µM (active),–
CCOc1ccccc1OCCn1ncc2ccc(OC)c(OC)c2c1=O,-3.25% (inactive),16.5,–,–
Cc1ccc(S(=O)(=O)CNC(=O)c2ccccc2)cc1,22.6% (inactive),10,–,–
CCOC(=O)C1CCN(S(=O)(=O)c2ccc(OC)c(OC)c2)CC1,–,–,–,inactive
O=C(C1=C(O)C(=O)N(CC2CCCO2)C1c1cccc(O)c1)c1ccco1 (centres undefined),-14% (inactive),-19.7,–,–
NS(=O)(=O)c1cc2c(cc1Cl)NC(c1ccccc1OCC(=O)O)NS2(=O)=O (centres undefined),–,-10.4,–,inactive
CC(C)N1C(=O)N(c2ccccc2)C(C)(O)CC1(C)C (centres undefined),7.15% (inactive),–,–,–
NC(=O)C1(N2CCCCC2)CCN(C(=O)CSc2nc3ccccc3s2)CC1,51% (inactive),-22.8,–,–
COc1cccc(C(=O)Nc2ccc3ccccc3c2)c1,–,24,–,inactive
CCCCN1/C(=C/c2cccc[n+]2C)Sc2cc(NC(C)=O)ccc21,–,11.1,1.3 µM (active),–
CC(C)c1ccc2c(c1)[C@H]1OCC[C@H]1[C@@H](c1cccs1)N2,21% (inactive),-7.55,–,–
CCOC(=O)CSc1nc(C)cc(C)n1,–,4.86,23.1 µM (active),–
O=C(NC1CCCC1)C1CCCN1C(=O)Oc1ccccc1 (centres undefined),-6.65% (inactive),-16.7,–,–
N#Cc1ccc(OCc2ccc(C(=O)O)o2)cc1,–,-20.7,–,inactive
O=C(O)c1ccc(NS(=O)(=O)c2cc(Cl)ccc2Cl)cc1,–,3.91,–,inactive
C/C=N/NC(=O)c1cc(Br)ccc1O,9.52% (inactive),5.04,–,–
Cc1cc(C)c2nc(N(CCCN(C)C)C(=O)C3=COCCO3)sc2c1,-22.2% (inactive),-20,–,–
CCOC(=O)C1C(=O)Nc2nc(C)nn2C1c1ccccc1 (centres undefined),–,–,–,inactive

SMILES,"lipid storage change, negative = inhibition",cell number change [%],Potency,outcome
CCC1(CC)Cc2ccccc2C(C2=C(O)CC(C)(C)CC2=O)=N1,-4.5% (inactive),0.769,–,–
CCOC(=O)C1(C)NC(c2cccc(C)c2)C2C(=O)N(c3ccccc3)C(=O)C21 (centres undefined),7.92% (inactive),1.72,–,–
COCc1c(C(=O)N/N=C/c2c[nH]c3ccccc23)nnn1-c1nonc1N,–,-1.35,0.164 µM (active),–
O=C(Nc1ccc(Cl)c(Cl)c1)Nc1ccon1,–,–,10 µM (active),–
Cc1noc(C)c1C(=O)Nc1nnc(CC(C)C)s1,-7.24% (inactive),23.9,–,–
CN(C)C(=O)C(NC(=O)c1ccccc1)=C(Cl)Cl,–,–,–,inactive
O=C(c1ccc(N2C(=O)C3CC=C(Cl)CC3C2=O)cc1)N1CCOCC1 (centres undefined),-4.16% (inactive),30,–,–
Cc1cc(C(=O)NN=C2C3CC4CC(C3)CC2C4)c2ccccc2n1,-6.2% (inactive),-7.65,–,–
O=C(CCN1CCc2ccccc2C1)Nc1ccc(F)c(F)c1,14.2% (inactive),–,–,–
O=C(CCCn1c(=O)c2sccc2n(CC(=O)NCC2CCCO2)c1=O)NCc1ccco1 (centres undefined),8.98% (inactive),3.33,–,–
COc1ccc2nc(SCC(=O)NC3CCCCC3C)[nH]c2c1 (centres undefined),–,1.48,29.1 µM (active),–
Cc1cccc(-n2ncc3c2CCCC3NC(=O)CCN2CCCO2)c1C (centres undefined),-7.74% (inactive),-19.9,–,–
Cc1nc2c(C(=O)NCc3cccs3)cnn2c(C)c1Cc1ccccc1,7.94% (inactive),-10.7,–,–
CNC(=S)Nc1cc(C(=O)N2CCCC2)ccc1N1CCCC1,5.95% (inactive),-7.02,–,–
CC(C)(C)c1cc(OS(C)(=O)=O)ccc1O,9.4% (inactive),-0.646,–,–
COC(=O)c1ccc(C2C(C(=O)OCC(C)C)=C(C)N=C3SCCC(=O)N32)cc1 (centres undefined),–,-2.78,–,inactive
CN(c1ccc(C(=O)N2CCOCC2)cc1)S(C)(=O)=O,–,-14.6,25.9 µM (active),–
O=C(O)CN1C(=O)C(=O)N(Cc2ccccc2F)C1=O,17% (inactive),9.39,–,–
COc1cccc(CN2C(=O)C(C)N(C(=O)c3ccccc3)c3ccccc32)c1 (centres undefined),-3.54% (inactive),-9.22,–,–
CC(=O)NC(c1cccs1)c1cc(Br)c2cccnc2c1O (centres undefined),10.4% (inactive),16.4,–,–
CC1=CC(C)C2C(=O)N(c3ccccc3)NC(=O)C2C1 (centres undefined),8.05% (inactive),6.7,–,–
COc1ccc(C(=O)NNC(=S)NC(=O)c2ccco2)cc1,-27% (inactive),1.44,–,–
CCCCNC(=O)CN(c1cc(C(F)(F)F)ccc1Cl)S(C)(=O)=O,2.61% (inactive),5.68,–,–
NC(=O)CN1CCN(C2CC(=O)N(CCc3ccccc3)C2=O)CC1 (centres undefined),-0.508% (inactive),2.77,–,–

SMILES,"lipid storage change, negative = inhibition",cell number change [%],Potency,outcome
COc1ccc(-c2cc(CCCC(=O)NCCc3cc(OC)ccc3OC)no2)cc1,-25.3% (inactive),4.57,–,–
CC(=O)Nc1ccc(NC(=O)Nc2cc(C)cc(C)c2)cc1,-8.79% (inactive),7.61,–,–
O=C(CN1C(=O)CCS(=O)(=O)c2ccccc21)Nc1cccc(F)c1,–,3.53,23.1 µM (active),–
COc1ccc(CN2CCCC(C(=O)N3CCCCC3)C2)c(OC)c1 (centres undefined),–,-9.62,18.4 µM (active),–
Cc1nc2sc(C(=O)OCC(=O)N3c4ccccc4CC3C)c(C)c2c(=O)[nH]1 (centres undefined),3.61% (inactive),19.4,–,–
N/C(=N\OC(=O)c1cc([N+](=O)[O-])ccc1Cl)c1cccnc1,-20.1% (inactive),-8.86,–,–
COc1ccc2[nH]c(=O)c(CN(C(=O)C3CCCO3)c3ccc(C)cc3)cc2c1 (centres undefined),22.5% (inactive),-16.8,–,–
Cc1c(OC(C)C(=O)N[C@H](C(=O)O)c2ccccc2)ccc2c3c(c(=O)oc12)CCCC3 (some centres undefined),-14.4% (inactive),-8.43,–,–
O=C(CSc1ccccc1)NCc1ccco1,6.48% (inactive),-1.34,–,–
COc1ccc(CNC(=O)C2=CC(c3ccc(OC)cc3)=NS(=O)(=O)N2C)cc1,-22.8% (inactive),-7.78,–,–
COc1ccc(N2C(=O)C3CCCN3C2=S)cc1 (centres undefined),–,13,–,inactive
Cc1ccc(-c2nnc(SCC(=O)NC3CC3)o2)cc1,–,10.3,29.1 µM (active),–
Cc1ccc(CN2CCN(/N=C/c3sccc3C)CC2)c(C)c1,20.6% (inactive),-17.1,–,–
Cn1nnnc1SCCNCc1ccccc1OCc1ccccc1,-2.39% (inactive),16.4,–,–
O=C1NC(=S)N/C1=C\c1ccc(N2CCOCC2)cc1,-7.79% (inactive),–,–,–
Cc1cc(C)n2c(SCCO)nnc2n1,23.7% (inactive),8.77,–,–
Cc1ccc(P(=O)(OCCN2CCOCC2)C(C)(C)C)o1 (centres undefined),-11.2% (inactive),-0.698,–,–
Cc1cc2oc(=O)sc2cc1NS(=O)(=O)c1ccccc1,–,5.22,7.31 µM (active),–
Cc1ccc2c(c1)[C@@H]1CN(C)CC[C@@H]1N2S(=O)(=O)c1ccc([N+](=O)[O-])cc1,–,-4.89,–,inactive
COc1ccc(OC)c(NC(=O)CCN2C(=O)c3ccccc3C2=O)c1,–,23.6,–,inactive
CCOc1ccc2nc(N3C(=O)/C(=C/c4ccc(Cl)cc4)NC3=S)sc2c1,-9.5% (inactive),13.8,–,–
O=C(Nc1ccccc1O)c1nc(Cl)ccc1Cl,-0.501% (inactive),9.99,–,–
CCOC(=O)C1=C(Nc2ccc(Br)cc2)CC(C)(O)C(C(=O)OCC)C1c1ccccc1 (centres undefined),-2.2% (inactive),1.29,–,–
C=CCNC(=O)c1ccc(Sc2ccc(C)cc2)c([N+](=O)[O-])c1,-20% (inactive),-8.5,–,–

SMILES,"lipid storage change, negative = inhibition",cell number change [%],Potency,outcome
CCCCn1c(-c2ccc(OC)cc2)nc2c(=O)n(C)c(=O)[nH]c21,4.44% (inactive),12.4,–,–
CC(C)NC(=O)C(OC(=O)c1ccccc1)C(OC(=O)c1ccccc1)C(=O)O (centres undefined),7.13% (inactive),7.86,–,–
COC(=O)C1CCN(Cc2cc(=O)oc3cc(C)c(Cl)cc23)CC1,11.8% (inactive),14.6,–,–
COc1ccccc1CNC(=O)COC(=O)c1cc(C)oc1C,4.54% (inactive),0.0455,–,–
O=C1c2ccccc2C(=O)c2c(NCCCN(CCO)CCO)cccc21,13.2% [at 9.22 µM] (inactive),7.53,–,–
O=C(CCN1C(=O)/C(=C/c2cccs2)SC1=S)Nc1cccc(C(=O)O)c1,–,-17.1,0.164 µM (active),–
COc1cc(C(=O)O)cc(OC)c1OCc1cc(C(=O)O)oc1C,-16.4% (inactive),-10.9,–,–
O=C(CN1CCN(S(=O)(=O)c2ccccc2)CC1)NC1CC1,-13% (inactive),-0.697,–,–
O=C(NC1(N2CCOCC2)CC1)c1ccc(Cl)cc1,6.65% (inactive),10.5,–,–
O=S(=O)(c1ccccc1)n1ccc2ccccc21,14.7% (inactive),-15.8,–,–
CC(c1ccccn1)N(CCN(C)C)C(=S)Nc1cccc(F)c1 (centres undefined),–,–,–,inactive
O=C(CSc1nc2ccccc2c(=O)[nH]1)Nc1ccc(S(=O)(=O)N2CCCC2)cc1,27.6% (inactive),-0.593,–,–
O=C(CCCCC(=O)NCCCc1ccccc1)NCCCc1ccccc1,–,-16.3,20.6 µM (active),–
CCn1c(=O)cc(OCC(=O)Nc2ccccc2N2CCN(C)CC2)c2ccccc21,-3.92% (inactive),6.65,–,–
CCOC(=O)[C@H]1[C@H]2COc3ccc(OC)cc3[C@@H]2N2C(=O)c3cc(F)c(F)cc3NC(=O)[C@@]12C,11.9% (inactive),10.2,–,–
CC(C)Nc1nc(NC(C)C)nc(SCC(N)=O)n1,-7.46% (inactive),-10.2,–,–
O=C(Nc1cccc(-c2ccc(F)cc2)c1)C1CCCN(Cc2cccnc2)C1 (centres undefined),-8.86% (inactive),-21.8,–,–
COc1ccc(CCNc2nc(-c3cccnc3)nc3ccccc23)cc1OC,–,0.794,9.2 µM (active),–
Cc1cc(C)cc(-c2nnc(SCC(=O)NC3CC3)o2)c1,18.4% (inactive),9.78,–,–
CC(C)(C)C1CCc2c(sc(NC(=O)CSc3nnc(-c4ccccc4)o3)c2C#N)C1 (centres undefined),–,-0.658,4.11 µM (active),–
Cc1ccc(-c2nnn(CC(=O)O)n2)cc1,–,–,–,inactive
Cc1sc2ncnc(N=Nc3c(O)[nH]c4ccccc34)c2c1C,–,-22,20.6 µM (active),–
